According to PubChem BioAssay (Tox21):
Records with an inconclusive call do not appear. Activity calls are given as the source filed them. Unless noted, calls follow the shape of the full dose curve.

Key:
[1] = target: Acetylcholinesterase (Homo sapiens) (UniProt P22303); test: Acetylcholinesterase (AChE) small molecule antagonists: colormetric cell-based qHTS assay (AID 1347395); settings: SH-SY5Y cells AChE activity, colorimetric (Ellman); series mostly up to 115 µM; also: nearly all actives have a fitted effect of over 30% in size; also: potency is read from the fitted curve at half-maximal effect
Outline: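 Quantitative HTS in attached SH-SY5Y cells: 30 min compound exposure, then 90 min with acetylthiocholine and DTNB at 37 C; colour from thiocholine reports AChE activity.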

[2] = target: Acetylcholinesterase (Homo sapiens) (UniProt P22303); test: Acetylcholinesterase (AChE) small molecule antagonists: enzyme-based qHTS assay (AID 1347397); settings: Potency: AChE enzyme activity inhibition; outcome: AChE enzyme activity inhibition; series mostly up to 115 µM; also: nearly all actives have a fitted effect of over 55% in size; also: potency is read from the fitted curve at half-maximal effect
Outline: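 Enzyme inhibition was scored from DTNB-detected thiocholine formed by recombinant human AChE acting on acetylthiocholine. The 30 min compound preincubation and 10 min substrate reaction were both run at room temperature, with DMSO as vehicle control.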

[3] = target: Acetylcholinesterase (Homo sapiens) (UniProt P22303); test: Acetylcholinesterase (AChE) small molecule antagonists: enzyme-based qHTS assay with human liver microsomes (AID 1347399); settings: Potency: qHTS inhibition; outcome: qHTS inhibition; series mostly up to 115 µM; also: nearly all actives have a fitted effect of over 60% in size
Outline: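 Recombinant human AChE (50 mU/mL in the enzyme mix) and human liver microsomes (0.25 mg/mL final) were preincubated with compound and NADPH (0.25 mg/mL final) for 30 min at 37 C. Acetylthiocholine/DTNB was then added; thiocholine was read colorimetrically after 10 min at room temperature.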

[4] = qHTS assay for small molecule agonists of the p53 signaling pathway (AID 651631); settings: HCT-116 p53RE-bla reporter, beta-lactamase FRET ratio, 16 h; series mostly up to 73.3 µM; also: nearly all actives have a fitted effect of over 15% in size; also: potency is read from the fitted curve at half-maximal effect
Outline: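 Fluorescence intensity from cleaved LiveBLAzer B/G substrate (2 h, room temperature) served as the signal. Beforehand, HCT-116 reporter cells bearing p53 response elements were treated 16 h at 37 °C with DMSO-dissolved compounds.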

[5] = target: Acetylcholinesterase (Homo sapiens) (UniProt P22303); test: Acetylcholinesterase (AChE) small molecule antagonists: fluorescence cell-based qHTS assay (AID 1347398); settings: SH-SY5Y cells; Potency: AChE activity; outcome: AChE activity; series mostly up to 115 µM; also: nearly all actives have a fitted effect of over 50% in size
Outline: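 Endogenous acetylcholinesterase of SH-SY5Y neuroblastoma cells is measured in situ. After overnight attachment and 30 min compound exposure, cells receive acetylthiocholine and Thiolite Green; fluorescence is read after 40 min at room temperature.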

[6] = target: Glucocorticoid receptor (Homo sapiens) (UniProt P04150); test: qHTS assay to identify small molecule antagonists of the glucocorticoid receptor (GR) signaling pathway (AID 720692; active = well fitted inhibition curve with a large enough effect in the signal ratio in the repeat runs, not every such curve was filed as active; the % refers to the signal ratio); settings: GR-bla HeLa, beta-lactamase FRET ratio, dexamethasone-stimulated, 18 h; series mostly up to 58.5 µM
Outline: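 HeLa GR-bla cells; cmpd + dex 5 nM final, 18 h 37 C; LiveBLAzer B/G FRET substrate 2 h RT; fluorescence intensity read. Antagonist mode, qHTS.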

Aromatase (Homo sapiens) = Aromatase (Homo sapiens) (UniProt P11511); test: qHTS assay to identify aromatase inhibitors (AID 743083; active = well fitted inhibition curve with a large enough effect in the repeat runs; also: nearly all actives have a fitted effect of over 55% in size; also: potency is read from the fitted curve at half-maximal effect); settings: MCF-7 aro ERE, testosterone-driven ERE luciferase, 24 h; series mostly up to 70.3 µM
[7] = target: Peroxisome proliferator-activated receptor delta (Homo sapiens) (UniProt Q03181); test: qHTS assay to identify small molecule antagonists of the peroxisome proliferator-activated receptor delta (PPARd) signaling pathway (AID 743215; active = well fitted inhibition curve with a large enough effect in the signal ratio in the repeat runs, not every such curve was filed as active; the % refers to the signal ratio;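 also: cells stimulated with agonist L165041 at 300 nM final during compound exposure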); settings: HEK293H PPARd-UAS-bla, beta-lactamase FRET ratio, antagonist, 17 h; series mostly up to 62 µM
Outline: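 Read-out is beta-lactamase FRET fluorescence, measured 2 h after substrate addition at room temperature. Beforehand, UAS-bla HEK293H cells carrying the PPARd reporter were exposed to compounds with L165041 at 300 nM final for 17 h at 37 C.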
% is scaled to controls: 0 for no effect and ±100 for the full control effect.

Chain of Aromatase (Homo sapiens) (P11511 whole entry, looked up): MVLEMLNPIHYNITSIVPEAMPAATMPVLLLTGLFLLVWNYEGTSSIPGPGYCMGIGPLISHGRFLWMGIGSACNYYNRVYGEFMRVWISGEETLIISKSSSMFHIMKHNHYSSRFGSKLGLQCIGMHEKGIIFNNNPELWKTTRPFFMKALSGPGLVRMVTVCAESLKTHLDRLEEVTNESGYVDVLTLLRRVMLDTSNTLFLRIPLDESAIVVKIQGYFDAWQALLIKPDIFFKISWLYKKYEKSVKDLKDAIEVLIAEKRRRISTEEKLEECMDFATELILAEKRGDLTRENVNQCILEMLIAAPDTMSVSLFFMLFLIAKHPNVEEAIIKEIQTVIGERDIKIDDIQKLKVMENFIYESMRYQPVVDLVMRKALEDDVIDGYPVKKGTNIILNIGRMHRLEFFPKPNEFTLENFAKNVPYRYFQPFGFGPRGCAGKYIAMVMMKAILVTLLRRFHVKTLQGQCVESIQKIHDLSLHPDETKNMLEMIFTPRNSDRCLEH
Chain of Acetylcholinesterase (Homo sapiens) (P22303 whole entry, looked up): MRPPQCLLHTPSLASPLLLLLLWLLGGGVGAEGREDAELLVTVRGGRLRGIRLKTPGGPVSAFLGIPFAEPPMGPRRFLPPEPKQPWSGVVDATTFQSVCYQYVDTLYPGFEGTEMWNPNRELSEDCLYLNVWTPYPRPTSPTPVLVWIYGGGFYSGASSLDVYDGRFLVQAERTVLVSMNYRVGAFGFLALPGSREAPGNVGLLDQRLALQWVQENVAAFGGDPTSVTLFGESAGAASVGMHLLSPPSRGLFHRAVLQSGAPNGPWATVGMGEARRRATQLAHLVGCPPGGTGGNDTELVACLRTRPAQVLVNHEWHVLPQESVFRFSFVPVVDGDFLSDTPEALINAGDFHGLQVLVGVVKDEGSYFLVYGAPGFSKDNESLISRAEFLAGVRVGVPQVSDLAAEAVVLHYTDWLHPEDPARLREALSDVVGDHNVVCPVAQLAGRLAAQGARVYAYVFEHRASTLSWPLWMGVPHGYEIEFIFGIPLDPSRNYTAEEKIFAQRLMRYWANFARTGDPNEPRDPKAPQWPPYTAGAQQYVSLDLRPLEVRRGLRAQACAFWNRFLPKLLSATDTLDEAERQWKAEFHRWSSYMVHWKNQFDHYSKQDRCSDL
Chain of Glucocorticoid receptor (Homo sapiens) (P04150 whole entry, looked up): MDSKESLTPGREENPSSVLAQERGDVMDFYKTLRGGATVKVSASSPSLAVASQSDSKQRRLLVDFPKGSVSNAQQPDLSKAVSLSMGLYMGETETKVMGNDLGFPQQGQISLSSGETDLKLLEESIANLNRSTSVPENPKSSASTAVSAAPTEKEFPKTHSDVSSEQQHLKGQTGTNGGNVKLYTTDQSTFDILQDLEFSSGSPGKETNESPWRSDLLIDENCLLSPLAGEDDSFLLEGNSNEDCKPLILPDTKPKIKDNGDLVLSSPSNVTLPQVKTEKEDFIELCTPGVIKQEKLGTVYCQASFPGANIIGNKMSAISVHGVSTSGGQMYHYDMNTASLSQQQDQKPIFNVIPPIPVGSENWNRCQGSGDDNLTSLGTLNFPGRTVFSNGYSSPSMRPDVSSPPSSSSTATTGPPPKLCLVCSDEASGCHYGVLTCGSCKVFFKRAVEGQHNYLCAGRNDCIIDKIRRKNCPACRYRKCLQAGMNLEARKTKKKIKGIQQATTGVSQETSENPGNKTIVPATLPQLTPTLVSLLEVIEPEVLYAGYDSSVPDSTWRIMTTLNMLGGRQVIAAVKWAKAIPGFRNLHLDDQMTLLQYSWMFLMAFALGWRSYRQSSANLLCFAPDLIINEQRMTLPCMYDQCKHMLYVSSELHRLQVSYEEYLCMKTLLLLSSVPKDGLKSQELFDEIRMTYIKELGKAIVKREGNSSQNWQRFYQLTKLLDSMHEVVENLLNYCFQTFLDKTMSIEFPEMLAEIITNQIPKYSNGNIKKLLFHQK
Chain of Peroxisome proliferator-activated receptor delta (Homo sapiens) (Q03181 whole entry, looked up): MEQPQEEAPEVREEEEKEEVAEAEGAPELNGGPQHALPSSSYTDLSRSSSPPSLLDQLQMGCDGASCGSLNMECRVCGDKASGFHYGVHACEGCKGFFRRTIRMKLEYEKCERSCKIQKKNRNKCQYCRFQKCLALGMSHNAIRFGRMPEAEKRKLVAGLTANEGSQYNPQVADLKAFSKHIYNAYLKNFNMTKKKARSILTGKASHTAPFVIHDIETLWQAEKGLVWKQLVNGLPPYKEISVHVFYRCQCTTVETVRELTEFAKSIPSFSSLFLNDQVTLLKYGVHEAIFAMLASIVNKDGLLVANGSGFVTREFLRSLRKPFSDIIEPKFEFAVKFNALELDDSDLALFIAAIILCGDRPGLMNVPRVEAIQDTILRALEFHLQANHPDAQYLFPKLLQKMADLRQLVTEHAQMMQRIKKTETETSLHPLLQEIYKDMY

Cc1ccc(O)c(O)c1
inactive: Potency [1] | Potency [2] | Potency [3]

Cc1ccc(C)c(N)c1
inactive: Potency [4] | Potency [1] | Potency [2] | Potency [5] | Potency [3]

CC(CO)(CO)[N+](=O)[O-]
inactive: Potency [6] | Potency (Aromatase (Homo sapiens)) | Potency [1] | Potency [2] | Potency [5] | Potency [3]

CC1CC(=O)NN=C1c1ccc(NCC(C)(C)NCC(O)COc2cc(Cl)ccc2C#N)cc1 (stereo not drawn)
inactive: Potency [2] | Potency [3]
active: Potency [1] 24.5 µM

C/C(=N/NC(=O)c1ccncc1)C(=O)O
inactive: Potency [1] | Potency [2] | Potency [3]

O=C(Oc1ccccc1)c1ccccc1C(=O)Oc1ccccc1
inactive: Potency (Aromatase (Homo sapiens)) | Potency [1] | Potency [2] | Potency [5] | Potency [3]

CO[Si](C)(OC)OC
inactive: Potency [1] | Potency [2] | Potency [3]

C1=C\CC/C=C\CC/C=C\CC/1
inactive: Potency [4] | Potency [6] | Potency [1] | Potency [2] | Potency [5] | Potency [3]

Cc1cc(O)c2ccccc2c1O
inactive: Potency [1] | Potency [2] | Potency [3]

N[C@@H]1CONC1=O
inactive: Potency [1] | Potency [2] | Potency [3]

CC1(CN2CCC(n3c(=O)[nH]c4ccccc43)CC2)OCc2ccccc2-n2cccc21 (stereo not drawn)
inactive: Potency [1] | Potency [2] | Potency [3]

CN1CCCN=C1COC(=O)C(O)(c1ccccc1)C1CCCCC1 (stereo not drawn)
inactive: Potency [1] | Potency [2] | Potency [5] | Potency [3]

Cc1cc(C)c(N)cc1C
inactive: Potency (Aromatase (Homo sapiens)) | Potency [1] | Potency [2] | Potency [5] | Potency [3]

C[N+]12CCC(CC1)C(OC(=O)C(O)(c1ccccc1)c1ccccc1)C2 (stereo not drawn)
inactive: Potency [4] | Potency [6] | Potency (Aromatase (Homo sapiens)) | outcome [7] | Potency [1] | Potency [2] | Potency [5] | Potency [3]

CC(C)(c1cc(Br)c(OCCO)c(Br)c1)c1cc(Br)c(OCCO)c(Br)c1
active: Potency [4] 42.3 µM | Potency (Aromatase (Homo sapiens)) 42.3 µM
inactive: Potency [1] | Potency [2] | Potency [5] | Potency [3]

CN(C)CCCO[C@@H]1[C@H]2OC(C)(C)O[C@H]2O[C@@H]1C(O)CO (stereo partly drawn)
inactive: Potency [1] | Potency [2] | Potency [3]

Cc1ccccc1C(=O)O
inactive: Potency [1] | Potency [2] | Potency [3]

CCCCCN=C(N)N/N=C/c1c[nH]c2ccc(OC)cc12
inactive: Potency [1] | Potency [2] | Potency [3]

CC[C@H](C)[C@H](N)C(=O)O
inactive: Potency [1] | Potency [2] | Potency [3]

CN1CCC(N(Cc2cccs2)c2ccccc2)CC1
inactive: Potency [6] | Potency [1] | Potency [2] | Potency [5] | Potency [3]

C[C@@H]1C[C@H]2[C@@H]3C[C@H](F)C4=CC(=O)C(Cl)=C[C@]4(C)[C@@]3(F)[C@@H](O)C[C@]2(C)[C@@]1(O)C(=O)CO
inactive: Potency [1] | Potency [2] | Potency [3]

O=C1CCc2cc(OCCCCc3nnnn3C3CCCCC3)ccc2N1
inactive: Potency [2] | Potency [3]
active: Potency [1] 24.5 µM

COC(=O)CSc1cc(N=c2sc(=O)n3n2CCCC3)c(F)cc1Cl
inactive: Potency [1] | Potency [2] | Potency [3]

c1ccc(-c2ccc(-c3ccccc3)cc2)cc1
inactive: Potency (Aromatase (Homo sapiens)) | activity, negative = inhibition [1] -0.11% [at 23.6 µM] | activity change, negative = inhibition [2] 0% [at 23.6 µM] | activity change, negative = inhibition [5] 6.58% [at 23.8 µM] | activity change, negative = inhibition [3] 0.417% [at 23.6 µM]

CCC(=O)Oc1ccc2c(c1)CC[C@@H]1[C@@H]2CC[C@@]2(C)[C@H]1C[C@@H](OC(=O)CC)[C@@H]2OC(=O)CC
inactive: Potency [1] | Potency [2] | Potency [3]

CC(=O)Oc1cccc(C)c1
inactive: Potency [1] | Potency [2] | Potency [3]

O=S(=O)(O)c1cc(S(=O)(=O)O)c2ccc3c(S(=O)(=O)O)cc(S(=O)(=O)O)c4ccc1c2c43
inactive: activity, negative = inhibition [1] -7.76% [at 23.6 µM] | activity change, negative = inhibition [2] -5.03% [at 23.6 µM] | activity change, negative = inhibition [3] 2.76% [at 23.6 µM]

COc1ccc(S(=O)(=O)N2c3ccc(Cl)cc3[C@@](O)(c3ccccc3Cl)[C@H]2C(=O)N2CCC[C@@H]2C(N)=O)cc1OC
inactive: Potency [1] | Potency [2] | Potency [5] | Potency [3]

Cc1ccc(N)cc1[N+](=O)[O-]
inactive: Potency [4] | Potency (Aromatase (Homo sapiens)) | Potency [1] | Potency [2] | Potency [5] | Potency [3]

COc1cc2c(cc1OC)C(=O)CC2
inactive: Potency [1] | Potency [2] | Potency [5] | Potency [3]

Cc1ccccc1C
inactive: Potency [4] | Potency [6] | Potency [1] | Potency [2] | Potency [5] | Potency [3]

CS(=O)(=O)c1ccc(-c2cn3ccccc3n2)cc1
inactive: Potency [1] | Potency [2] | Potency [3]

CCCCCCCCCCCCOC(C)=O
inactive: Potency [1] | Potency [2] | Potency [3]

NCc1cccc(C2CCN(C(=O)c3ccc(C#Cc4ccccc4F)o3)CC2)c1
inactive: Potency [1] | Potency [3]
active: Potency [2] 79.6 µM

CCOC(=O)Nc1ccc(NCc2ccc(F)cc2)nc1N
inactive: Potency [1] | Potency [2] | Potency [3]

N#CSCC(=O)O
inactive: Potency [1] | Potency [2] | Potency [3]

O=C1c2ccccc2C(=O)c2cc(Cl)ccc21
inactive: activity, negative = inhibition [1] -0.634% [at 10.5 µM] | activity change, negative = inhibition [2] -1.23% [at 10.5 µM] | activity change, negative = inhibition [3] 0.0166% [at 10.5 µM]

Cc1cc(CCN2CCN(c3nsc4ccccc34)CC2)cc2c1NC(=O)CC2(C)C
inactive: outcome [1] | outcome [2] | outcome [3]

Cc1ccc(N)cc1S(=O)(=O)O
inactive: Potency [1] | Potency [2] | Potency [3]

CC1(C)C(=O)N(Br)C(=O)N1Cl
inactive: Potency [1] | Potency [2] | Potency [3]

CN(C)CCN(Cc1ccccc1)c1ccccn1
inactive: Potency [1] | Potency [2] | Potency [3]

CN(C)CCOC1=Cc2ccccc2Sc2ccc(Cl)cc21
inactive: Potency [1] | Potency [2] | Potency [3]

CCOC(=O)COc1ccc2c(c1)CC(NCC(O)c1cccc(Cl)c1)CC2 (stereo not drawn)
inactive: Potency [1] | Potency [2] | Potency [3]

O=C1NC(=O)c2cccc3cccc1c23
active: Potency [1] 39.9 µM
inactive: Potency [2] | Potency [3]

CN(C/C=C/c1ccccc1)Cc1cccc2ccccc12
inactive: outcome [1] | outcome [2] | outcome [3]
